# Measurements published in PubChem BioAssay (Tox21).
# Inconclusive results are not listed. Entries that show only a call come without a potency. A structure can be active in one record and inactive in another. The source made the active and inactive calls. Unless noted, calls come from the whole dose curve; as a rule, active = well fitted curve in the direction sought with a large enough effect in the repeat runs; inconclusive = weak or mixed curves; inactive = no such curve, though single readings can be large; an effect the other way counts as inactive or inconclusive.
# How the values were obtained:
# [1] = target: Peroxisome proliferator-activated receptor gamma (Homo sapiens) (UniProt P37231); assay: qHTS assay to identify small molecule agonists of the peroxisome proliferator-activated receptor gamma (PPARg) signaling pathway (AID 743094; active = well fitted activation curve with a large enough effect in the signal ratio in the repeat runs, not every such curve was filed as active; the % refers to the signal ratio)
# In short: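 Cell-based bla reporter, HEK293H background, PPARg-driven UAS. Pre-incubation 5 h, 37C, 5% CO2. Compound 17 h, 37C. Substrate 1 h RT; fluorescence.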
# [2] = target: Peroxisome proliferator-activated receptor gamma (Homo sapiens) (UniProt P37231); assay: qHTS assay to identify small molecule antagonists of the peroxisome proliferator-activated receptor gamma (PPARg) signaling pathway (AID 743191; calls by dose curve; note: series mostly up to about 63 µM; nearly all actives have a fitted effect of over 30% in size)
# In short: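 GeneBLAzer PPARg UAS-bla HEK293H cells carrying a UAS-driven beta-lactamase reporter were plated at 3000 cells/well, preincubated 5 h at 37C, then given compound for 17 h at 37C; LiveBLAzer B/G FRET substrate was read after 1 h at room temperature.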
# [3] = qHTS assay to identify small molecule antagonists of the peroxisome proliferator-activated receptor gamma (PPARg) signaling pathway - cell viability counter screen (AID 743194); note: nearly all actives have a fitted effect of over 55% in size
# In short: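 PPARg-UAS-bla HEK293H cells were plated, rested 5 h at 37 C, then treated with compounds plus rosiglitazone (50 nM final) for 17 h at 37 C; viability was then read by CellTiter-Glo luminescence after 30 min at room temperature.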
# [4] = qHTS assay for small molecule agonists of the antioxidant response element (ARE) signaling pathway (AID 743202; active = well fitted activation curve with a large enough effect in the signal ratio in the repeat runs, not every such curve was filed as active; the % refers to the signal ratio; note: potency is the fitted concentration of half-maximal effect)
# In short: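 Following a 16 h, 37 C exposure of reporter HepG2 cells (ARE-driven beta-lactamase, 2,000 cells/well) to compounds, FRET substrate was applied for 2 h at room temperature and fluorescence intensity recorded.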
# [5] = qHTS assay for small molecule agonists of the antioxidant response element (ARE) signaling pathway - cell viability counter screen (AID 743203; calls by dose curve; note: nearly all actives have a fitted effect of over 55% in size)
# In short: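 Measured in the same wells as the beta-lactamase ARE reporter, this read-out is CellTiter-Glo luminescence from HepG2 ARE-bla cells given compounds for 16 hrs.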
# [6] = qHTS assay for small molecule activators of the heat shock response signaling pathway (AID 743210; active = well fitted activation curve with a large enough effect in the signal ratio in the repeat runs, with a control signal flat, not every such curve was filed as active; the % refers to the signal ratio; note: series mostly up to about 63 µM)
# In short: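 Heat shock element–beta-lactamase HeLa reporter cells; qHTS with compounds for 5 h at 37 C; detection by FRET substrate fluorescence after 2.5 h at RT.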
# [7] = qHTS assay to identify small molecule agonists of the peroxisome proliferator-activated receptor delta (PPARd) signaling pathway - cell viability counter screen (AID 743211); note: nearly all actives have a fitted effect of over 55% in size
# In short: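 Counter screen for cytotoxicity run in parallel with the PPARd reporter screen. Beta-lactamase reporter HEK293H cells exposed to compounds 17 h; ATP-based CellTiter-Glo luminescence quantified viability.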
# [8] = qHTS assay to identify small molecule antagonists of the peroxisome proliferator-activated receptor delta (PPARd) signaling pathway - cell viability counter screen (AID 743213); note: nearly all actives have a fitted effect of over 50% in size
# In short: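 Same-well viability: cells pre-incubated 5 h, dosed with compound plus 300 nM L165041, kept 17 h at 37 C, FRET substrate 2 h RT, then CellTiter-Glo 30 min RT and luminescence.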
# [9] = qHTS assay to identify small molecule agonists of the farnesoid-X-receptor (FXR) signaling pathway - cell viability counter screen (AID 743218); note: nearly all actives have a fitted effect of over 45% in size
# In short: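 Readout: CellTiter-Glo luminescence, 30 min RT, multiplexed after the FXR-bla FRET reading. HEK 293T FXR-UAS-bla cells received compound 5 h post-plating and were incubated 16 h at 37 C.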
# [10] = qHTS assay to identify small molecule antagonists of the farnesoid-X-receptor (FXR) signaling pathway - cell viability counter screen (AID 743221; active = well fitted cell-killing curve with a large enough effect in the repeat runs, not every such curve was filed as active; note: nearly all actives have a fitted effect of over 50% in size)
# In short: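 Multiplexed counter screen: viability of FXR-bla HEK 293T cells under agonist stimulation by chenodeoxycholic acid (50 uM, final) and test compound for 16 h at 37 C, measured by CellTiter-Glo luminescence in the reporter wells.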
# [11] = target: Vitamin D3 receptor (Homo sapiens) (UniProt P11473); assay: qHTS assay to identify small molecule agonists of the vitamin D receptor (VDR) signaling pathway (AID 743222; calls by dose curve)
# In short: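 Following 4 h attachment at 37C, VDR-bla cells (2,000 per well) received DMSO-dissolved compounds or controls. After 16 h incubation, LiveBLAzer B/G FRET substrate was added and fluorescence read 2 h later at room temperature.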
# [12] = target: Vitamin D3 receptor (Homo sapiens) (UniProt P11473); assay: qHTS assay to identify small molecule antagonists of the vitamin D receptor (VDR) signaling pathway (AID 743223; active = well fitted inhibition curve with a large enough effect in the signal ratio in the repeat runs, not every such curve was filed as active; the % refers to the signal ratio)
# In short: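 Cells carrying a VDR-driven beta-lactamase reporter (VDR-bla) were co-treated with compound and 3 nM final 1alpha,25-dihydroxyvitamin D3 for 16 h at 37C; reporter activity was measured as FRET substrate fluorescence after 2 h at room temperature.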
# [13] = qHTS assay to identify small molecule agonists of the vitamin D receptor (VDR) signaling pathway - cell viability counter screen (AID 743224); note: series mostly up to about 63 µM; nearly all actives have a fitted effect of over 50% in size
# In short: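 In parallel with the bla FRET readout, cytotoxicity toward VDR-bla cells after 16 h compound exposure was assessed by CellTiter-Glo, with luminescence recorded after a 30 min room-temperature incubation.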
# [14] = qHTS assay to identify small molecule antagonists of the vitamin D receptor (VDR) signaling pathway - cell viability counter screen (AID 743225); note: nearly all actives have a fitted effect of over 50% in size
# In short: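 HEK293T VDR-bla; cpd + 1a,25-(OH)2D3 3 nM final, 16 h 37C/5% CO2; B/G FRET substrate 2 h RT; then CellTiter-Glo 30 min RT, luminescence.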
# [15] = qHTS assay for small molecule activators of the heat shock response signaling pathway - cell viability counter screen (AID 743209); note: nearly all actives have a fitted effect of over 50% in size
# In short: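 Same-well multiplex: after 2.5 h room-temperature incubation with LiveBLAzer B/G substrate and fluorescence reading, CellTiter-Glo reagent was added to HSE-bla HeLa cells that had received compound for 5 h at 37 C; luminescence read after 30 min.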
# [16] = target: Peroxisome proliferator-activated receptor delta (Homo sapiens) (UniProt Q03181); assay: qHTS assay to identify small molecule agonists of the peroxisome proliferator-activated receptor delta (PPARd) signaling pathway (AID 743212; calls by dose curve)
# In short: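 Beta-lactamase reporter read by fluorescence (LiveBLAzer B/G FRET, 2 h, room temperature). Test agents, in DMSO, incubated at 37 C with PPARd-bla HEK293H cells.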
# [17] = target: Peroxisome proliferator-activated receptor delta (Homo sapiens) (UniProt Q03181); assay: qHTS assay to identify small molecule antagonists of the peroxisome proliferator-activated receptor delta (PPARd) signaling pathway (AID 743215; active = well fitted inhibition curve with a large enough effect in the signal ratio in the repeat runs, not every such curve was filed as active; the % refers to the signal ratio;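 note: cells stimulated with agonist L165041 at 300 nM final during compound exposure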; note: potency is the fitted concentration of half-maximal effect)
# In short: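 Fluorescence from cleaved LiveBLAzer B/G FRET substrate (2 h, room temperature) reports PPARd-driven beta-lactamase in HEK293H UAS-bla cells. Cells had been treated 17 h at 37 C with compound plus 300 nM final L165041.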
# [18] = target: Bile acid receptor (Homo sapiens) (UniProt Q96RI1); assay: qHTS assay to identify small molecule antagonists of the farnesoid-X-receptor (FXR) signaling pathway (AID 743217; active = well fitted inhibition curve with a large enough effect in the signal ratio in the repeat runs, not every such curve was filed as active; the % refers to the signal ratio)
# In short: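 FRET fluorescence after 2 h room-temperature LiveBLAzer loading gives the readout. Prior step: FXR-bla HEK 293T cells, seeded and incubated 5 h, received test compounds plus 50 uM final CDCA for 16 h at 37 °C.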
# [19] = target: Bile acid receptor (Homo sapiens) (UniProt Q96RI1); assay: qHTS assay to identify small molecule agonists of the farnesoid-X-receptor (FXR) signaling pathway (AID 743220; active = well fitted activation curve with a large enough effect in the signal ratio in the repeat runs, not every such curve was filed as active; the % refers to the signal ratio)
# In short: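 FXR-UAS-bla HEK 293T cells carrying a UAS-driven beta-lactamase reporter were plated for 5 h at 37C/5% CO2, then exposed to DMSO-dissolved Tox21 10K compounds for 16 h at 37C. A LiveBLAzer B/G FRET substrate was loaded for 2 h at room temperature before fluorescence reading.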
# Sequence of Peroxisome proliferator-activated receptor gamma (Homo sapiens) (P37231 whole entry, looked up): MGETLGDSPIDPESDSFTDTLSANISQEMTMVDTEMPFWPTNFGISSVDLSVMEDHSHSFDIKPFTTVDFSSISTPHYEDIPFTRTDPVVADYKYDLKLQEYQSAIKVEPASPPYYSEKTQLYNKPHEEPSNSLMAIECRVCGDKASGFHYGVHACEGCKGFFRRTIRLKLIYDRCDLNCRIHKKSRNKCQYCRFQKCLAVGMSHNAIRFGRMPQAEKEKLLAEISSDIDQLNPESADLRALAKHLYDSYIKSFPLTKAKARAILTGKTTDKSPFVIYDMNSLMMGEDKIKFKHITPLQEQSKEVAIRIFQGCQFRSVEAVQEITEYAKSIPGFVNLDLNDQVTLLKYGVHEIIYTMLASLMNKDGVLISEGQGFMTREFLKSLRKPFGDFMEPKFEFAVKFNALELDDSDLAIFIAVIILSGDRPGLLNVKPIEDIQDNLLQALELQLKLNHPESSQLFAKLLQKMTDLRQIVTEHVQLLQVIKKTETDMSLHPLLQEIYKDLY
# Sequence of Vitamin D3 receptor (Homo sapiens) (P11473 whole entry, looked up): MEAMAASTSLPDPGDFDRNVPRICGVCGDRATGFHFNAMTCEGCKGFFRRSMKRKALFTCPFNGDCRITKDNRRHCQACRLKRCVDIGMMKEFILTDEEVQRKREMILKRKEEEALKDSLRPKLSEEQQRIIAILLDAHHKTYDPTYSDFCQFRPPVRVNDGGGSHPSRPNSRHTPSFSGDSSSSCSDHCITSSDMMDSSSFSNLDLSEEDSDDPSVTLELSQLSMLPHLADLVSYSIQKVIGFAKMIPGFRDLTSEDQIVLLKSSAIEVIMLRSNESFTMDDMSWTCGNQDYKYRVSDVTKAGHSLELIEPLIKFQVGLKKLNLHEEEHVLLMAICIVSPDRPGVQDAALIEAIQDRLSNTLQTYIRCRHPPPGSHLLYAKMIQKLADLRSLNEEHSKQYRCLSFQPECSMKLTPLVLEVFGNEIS
# Sequence of Peroxisome proliferator-activated receptor delta (Homo sapiens) (Q03181 whole entry, looked up): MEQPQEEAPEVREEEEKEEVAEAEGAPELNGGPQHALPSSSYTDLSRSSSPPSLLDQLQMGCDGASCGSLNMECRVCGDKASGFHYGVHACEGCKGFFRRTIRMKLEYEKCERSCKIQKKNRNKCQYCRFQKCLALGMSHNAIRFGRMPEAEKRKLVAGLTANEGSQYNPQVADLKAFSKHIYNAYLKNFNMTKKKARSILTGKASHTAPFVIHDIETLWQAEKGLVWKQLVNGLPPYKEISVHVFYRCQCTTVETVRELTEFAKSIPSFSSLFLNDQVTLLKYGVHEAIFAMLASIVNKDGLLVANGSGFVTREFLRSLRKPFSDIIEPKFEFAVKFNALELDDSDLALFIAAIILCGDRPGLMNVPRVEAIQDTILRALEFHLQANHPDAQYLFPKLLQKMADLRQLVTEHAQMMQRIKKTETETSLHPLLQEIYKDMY
# Sequence of Bile acid receptor (Homo sapiens) (Q96RI1 whole entry, looked up): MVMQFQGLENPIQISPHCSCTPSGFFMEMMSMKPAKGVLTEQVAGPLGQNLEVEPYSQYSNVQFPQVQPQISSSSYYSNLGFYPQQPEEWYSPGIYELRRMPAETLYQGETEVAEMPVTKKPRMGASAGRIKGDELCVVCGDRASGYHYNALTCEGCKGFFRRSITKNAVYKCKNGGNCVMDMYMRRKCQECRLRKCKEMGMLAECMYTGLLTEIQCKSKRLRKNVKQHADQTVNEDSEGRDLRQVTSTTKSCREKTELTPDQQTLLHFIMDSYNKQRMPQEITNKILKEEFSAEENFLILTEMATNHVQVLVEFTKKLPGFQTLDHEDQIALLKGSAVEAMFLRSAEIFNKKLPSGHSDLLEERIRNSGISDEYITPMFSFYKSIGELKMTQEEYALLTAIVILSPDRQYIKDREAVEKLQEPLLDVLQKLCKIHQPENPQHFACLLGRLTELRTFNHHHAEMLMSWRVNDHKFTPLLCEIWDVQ
SMILES,outcome [1],Potency [2],outcome [3],Potency [4],outcome [5],outcome [6],outcome [7],outcome [8],outcome [9],outcome [10],outcome [11],outcome [12],outcome [13],outcome [14],outcome [15],outcome [16],Potency [17],outcome [18],outcome [19]
CC(=O)C=C(C)C,inactive,inactive,inactive,inactive,inactive,inactive,inactive,inactive,inactive,inactive,inactive,inactive,inactive,inactive,–,–,–,–,–
C#CC(C)(C)NC(=O)c1cc(Cl)cc(Cl)c1,–,–,inactive,inactive,inactive,–,inactive,inactive,–,inactive,inactive,inactive,inactive,inactive,inactive,inactive,inactive,–,–
CCCCCOC(=O)c1ccccc1C(=O)OCCCCC,inactive,inactive,inactive,inactive,inactive,inactive,inactive,inactive,–,inactive,inactive,inactive,inactive,inactive,–,–,–,–,–
Cc1cc(Cl)ccc1O,inactive,inactive,inactive,inactive,inactive,inactive,inactive,inactive,–,inactive,inactive,inactive,inactive,–,–,inactive,inactive,inactive,inactive
CCCCN(CC)C(=O)SCCC,inactive,inactive,inactive,inactive,inactive,–,inactive,inactive,inactive,inactive,inactive,inactive,inactive,–,inactive,inactive,inactive,inactive,inactive
COc1ccc2c3c1O[C@H]1[C@@H](O)C=C[C@H]4[C@@H](C2)N(C)CC[C@@]341,inactive,–,inactive,26.9 µM (active),inactive,inactive,inactive,inactive,–,inactive,inactive,inactive,inactive,inactive,–,inactive,42.6 µM (active),inactive,inactive
O=Cc1cccc(Oc2ccccc2)c1,inactive,inactive,inactive,inactive,inactive,inactive,inactive,inactive,inactive,inactive,inactive,inactive,inactive,–,–,inactive,inactive,–,–
C#CCN(C)[C@H](C)Cc1ccccc1,inactive,inactive,inactive,inactive,inactive,–,inactive,inactive,inactive,inactive,inactive,inactive,inactive,inactive,inactive,inactive,inactive,–,–
COC(=O)c1ccccc1C(=O)OC,inactive,inactive,inactive,inactive,inactive,inactive,inactive,inactive,–,inactive,inactive,inactive,inactive,inactive,inactive,–,–,inactive,inactive
c1cc2c3c(cccc3c1)CC2,inactive,inactive,inactive,inactive,inactive,–,inactive,inactive,inactive,inactive,–,–,inactive,inactive,–,inactive,inactive,–,–
[O-][Cl+2]([O-])O,inactive,inactive,inactive,inactive,inactive,inactive,inactive,inactive,inactive,inactive,inactive,inactive,inactive,inactive,inactive,–,–,inactive,inactive
O=c1n(Cl)c(=O)n(Cl)c(=O)n1Cl,inactive,inactive,inactive,inactive,inactive,–,inactive,inactive,–,inactive,inactive,inactive,inactive,–,inactive,inactive,inactive,–,–
O=S(=O)(c1ccc(O)cc1)c1ccc(O)cc1,inactive,inactive,inactive,inactive,inactive,–,inactive,inactive,inactive,inactive,inactive,inactive,inactive,inactive,inactive,inactive,inactive,inactive,inactive
Cc1cc(-c2cc(C)c(N)c(C)c2)cc(C)c1N,inactive,inactive,inactive,inactive,inactive,–,inactive,inactive,–,inactive,inactive,inactive,inactive,–,inactive,inactive,inactive,–,–
CC(C)(C)OOC(=O)c1ccccc1,inactive,inactive,inactive,inactive,inactive,–,inactive,inactive,inactive,inactive,inactive,inactive,inactive,inactive,inactive,inactive,inactive,–,–
O=NN1CCCC1,inactive,inactive,inactive,inactive,inactive,–,inactive,inactive,–,inactive,inactive,inactive,inactive,inactive,inactive,inactive,inactive,inactive,inactive
Cc1ccc(N)cc1Cl,inactive,inactive,inactive,inactive,inactive,inactive,inactive,inactive,inactive,inactive,inactive,inactive,inactive,–,inactive,–,–,–,–
Clc1cccc(Cl)c1Cl,inactive,inactive,inactive,inactive,inactive,inactive,inactive,inactive,inactive,inactive,inactive,inactive,inactive,–,–,inactive,inactive,–,–
CCN(CC)c1ccccc1,inactive,inactive,inactive,inactive,inactive,–,inactive,inactive,–,inactive,inactive,inactive,inactive,inactive,inactive,–,–,inactive,inactive
